Screening data deposited in PubChem by National Center for Advancing Translational Sciences (NCATS).
HP1b chromo inh – HTS for Inhibitors of HP1-beta Chromodomain Interactions with Methylated Histone Tails; AlphaScreen HP1-beta / biotin-H3K9me3 peptide binding; Potency, µM (series often up to 114 µM), for the others: at the highest dose activity change, negative = inhibition, most hits filed as inhibitors; 390,000 compounds, 0.56% hits; AID 540317, 2011; further: nearly all actives have a fitted effect of over 70% in size
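AlphaScreen: HP1-beta (50 nM) preformed 30 min with biotin-H3(1-18)K9me3 peptide (50 nM) in PBS pH 7.4, 0.01% Tween-20. Compound added for 30 min at RT, then streptavidin donor/nickel chelate acceptor beads (10 ug/mL) for 30 min.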
JMJD2A Tudor inh – qHTS Assay for Inhibitors of JMJD2A-Tudor Domain | Lysine-specific demethylase 4A (Homo sapiens), O75164 | AlphaScreen JMJD2A-Tudor / H3K4me3 peptide binding | Potency, µM (top dose mostly 114 µM), without a hit: at the highest dose activity change, negative = inhibition, usual class: inhibitors | 390,000 compounds, 4.4% hits | AID 504339, 2011; further: on the % scale 0 is the no-effect control and ±100 the full control effect; nearly all actives have a fitted effect of over 50% in size
Sfp inh – qHTS Assay for Inhibitors of Bacillus subtilis Sfp phosphopantetheinyl transferase (PPTase); Potency, µM, inactives show largest response in the series, negative = inhibition, usual class: inhibitors; 4'-phosphopantetheinyl transferase ffp (Bacillus subtilis), Q9F4F7; Biochemical Sfp PPTase activity, qHTS; 310,000 compounds, 3.5% hits;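 further: the enzyme is Sfp with the accession as filed and its product quenches rhodamine fluorescence; 0% = enzyme reaction without inhibitor and -100% = no enzyme wells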
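Reaction rates are the 30-min fluorescence difference (ex 525, em 598 nm) in wells containing 15 nM Sfp, 5 uM rhodamine-CoA and 12.5 uM BHQ-2-YbbR at pH 7.6 with 10 mM MgCl2.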
G9a inh – qHTS Assay for Inhibitors of Histone Lysine Methyltransferase G9a; G9a H3K9 monomethylation, AlphaScreen, 2 h; Potency, µM (top dose mostly 102 µM), inactives show at the top dose activity, negative = inhibition, most hits filed as inhibitors; 350,000 compounds, 8.8% hits; further: on the % scale 0 is the no-effect control and ±100 the full control effect; nearly all actives have a fitted effect of over 75% in size
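Chemiluminescent proximity detection of H3K9 monomethylation, read after 10 min bead incubation in the dark. Reaction: 20 nM G9a, 500 nM biotin-H3K9 peptide, 20 uM SAM cofactor, 2 h, room temperature, following 15 min enzyme-compound preincubation.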
BAZ2B inh – qHTS Assay for Inhibitors of BAZ2B. Bromodomain adjacent to zinc finger domain protein 2B (Homo sapiens), Q9UIF8. AlphaScreen BAZ2B-H3K14Ac peptide displacement. Potency, µM (doses to about 114 µM), for the others: at the top dose activity change, negative = inhibition, actives largely listed as inhibitors. 360,000 compounds, 4.4% hits. AID 504333, 2011; further: on the % scale 0 is the no-effect control and ±100 the full control effect; nearly all actives have a fitted effect of over 60% in size
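Inhibition is scored as reduced AlphaScreen emission. The BAZ2B/b-H3(5-23)K14Ac complex (50 nM each) in PBS pH 7.4, 0.01% Tween-20 meets compound (up to 110 uM) for 30 min at RT before bead addition.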
ALOX12 inh – Primary qHTS assay for inhibitors of human arachidonate 12S-lipoxygenase (ALOX12): Round 2; purified 12hLO, xylenol orange hydroperoxide absorbance; Polyunsaturated fatty acid lipoxygenase ALOX12 (Homo sapiens), P18054; Potency, µM (doses to about 108 µM), for inactives: at the highest dose activity change, negative = inhibition, most hits filed as inhibitors; 580,000 compounds, 1.1% hits; further: on the % scale 0 is the no-effect control and ±100 the full control effect
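Purified human 12hLO (150 nM final) in 25 mM Hepes, 0.01% Triton X-100, pH 7.0 was preincubated 15 min at room temperature with compound. Then 40 uM arachidonic acid was added, 30 min. Hydroperoxide was read by Fe-XO absorbance ratio 573/405 nm.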
* marks the source's active call; other numbers are inactive results; ? = inconclusive; · = no result shown; ! = not confirmed by another sample; [ ] = dose if it differs, or a comment. Rows were chosen to be rich in hits. Some 8.7% of all compounds tested hit in one or more screens of this group. The call rests on the fitted dose curve; in most records, active means well fitted curve in the direction sought with a large enough effect; inconclusive means small, poorly fitted or top-dose-only effect, or another doubt; inactive means no such curve, though single readings can be large; an effect the other way counts as inactive or inconclusive. Potency means the concentration at half of the fitted maximal effect.

SMILES	HP1b chromo inh	JMJD2A Tudor inh	Sfp inh	G9a inh	BAZ2B inh	ALOX12 inh
S=c1[nH]nc(-c2cccnc2)n1/N=C/C=C/c1ccco1	35%	20µM*	16µM*	·	45µM*	?
COC(=O)c1ccc(O)c(Sc2cc(C(=O)OC)ccc2O)c1	41%	-3%	?	10µM*	8%	?
Brc1cccc(OCCCN2CCCCCC2)c1	?	22µM*	-22%	10µM*	50µM*	-27%
Cc1nc(NCCc2ccc(S(N)(=O)=O)cc2)c2c3c(sc2n1)CCC3	8%	-17%	10%	-36%[59 µM]	1%	14%
Cc1c(CC(=O)N2CCN(c3ccccc3)CC2)c(=O)oc2c(C)c(O)ccc12	·	·	·	·	·	4%
O=C(c1ccc(-c2noc(C3CC3)n2)cc1)N1CCC2(CCOCC2)CC1	·	·	·	·	·	5%
CC(=O)c1ccc(NC(=O)/C(=C\c2ccccc2)NC(=O)/C=C/c2ccccc2)cc1	33%	-13%	23%	-3%	-1%	0%
COc1ccc(NC(=O)CN2CCN(CC(=O)Nc3ccccc3F)CC2)cc1OC	34%	-19%	10%	45µM*!	-5%	9%
COc1ccc(CNC(=O)c2noc(-c3ccc(C)cc3)n2)cc1OC	·	·	·	·	·	7%
CC(=O)c1ccc(NC(=S)NCCc2ccc(S(N)(=O)=O)cc2)cc1	41%	-1%	12%	-24%	-16%	-21%
C/C(=N\NC(=O)C(C)Oc1ccc([N+](=O)[O-])cc1)c1ccccn1 (stereo not drawn)	33%	56µM*	19%	-3%[59 µM]	25µM*	2%
COc1ccc(NC(=O)NCCN2CCc3ccccc3C2)cc1	16%	20µM*	-9%	?	2%	?
CCC(=O)Nc1cc(SCCO)cc([N+](=O)[O-])c1	27%	-6%	8%	16%	-26%	18%
O=c1cc(CN2CCN(c3ccccc3F)CC2)c2cc(O)c(-c3ccccc3)cc2o1	-12%	89µM*	6%	-12%	1%	-13%
Cc1cccc(C2CN(C)CCc3c2cc(O)c(O)c3Cl)c1 (stereo not drawn)	15%	-35%	·	24µM*	-8%	-28%
Cc1cc(Cl)ccc1NNC(N)=S	-7%	-23%	50µM*	20µM*	-31%	12%
COc1ccccc1C(=O)Nc1cc2c(cc1N1CCCCC1)n(C)c(=O)n2C	-23%	?	·	-32%[59 µM]	?	-62%
COC(=O)c1cc(OC)c(OC)cc1NC(=O)CN1C(=O)c2ccccc2C1=O	27%	?	16%	2%[59 µM]	?	-9%
O=C(O)CNS(=O)(=O)c1ccc2[nH]c(=O)c(=O)[nH]c2c1	19%	-15%	7%	56µM*	-5%	-7%
Cc1ccncc1C(=O)NCC(=O)N1CCCCCNC(=O)CC1c1ccccc1 (stereo not drawn)	·	·	·	·	·	40%
CC(C)n1cnc2cc(NCc3ccccc3O)ccc21	6%	-21%	-2%	·	?	12%
Cc1ccn(CC(=O)N2CCC3(CCCN(CCCc4ccccc4)C3)C2)n1 (stereo not drawn)	·	·	·	·	·	40%
CN(C)c1ccc(NC(=O)CSc2nc3ccccc3c(=O)n2CC2CCCO2)cc1 (stereo not drawn)	-10%	-13%	7%	?	-18%	4%
Cc1ccc(CNc2ccc3c(c2)OCO3)cc1	-24%	45µM*	56µM*	?	50µM*	·
NNc1nc2c(F)cc(F)cc2s1	-59%	79µM*	-20%	?	50µM*	40µM*
SMILES	HP1b chromo inh	JMJD2A Tudor inh	Sfp inh	G9a inh	BAZ2B inh	ALOX12 inh
COc1ccc(Cl)cc1N1CC(c2nc3ccccc3n2CC(=O)N(C(C)C)C(C)C)CC1=O (stereo not drawn)	·	·	·	·	·	2%
O=C1C(N2CCN(S(=O)(=O)c3ccc(F)cc3F)CC2)CCN1Cc1ccccn1 (stereo not drawn)	·	·	·	·	·	84%
CCOC(=O)Sc1nc2ncncc2[nH]1	?	3.5µM*	·	·	·	-20%
O=C1CCCC/C1=C/Nc1ccc2c(c1)OCO2	-4%	-14%	?	35µM*	?	?
Cc1cc2oc(=O)cc(CN3CCN(c4ccccc4F)CC3)c2cc1O	·	·	·	·	·	-3%
O=[N+]([O-])c1cccc(/C=N/OCc2ccccc2Cl)c1	·	·	·	·	·	-19%
O=C1c2ccccc2C(=O)C1c1ccnc2ccccc12	79%	79µM*	15%	-12%[59 µM]	3%	-4%
CSc1nc(C)c(CCC(=O)NC(c2ccccc2)C(C)C)c(C)n1 (stereo not drawn)	·	·	·	·	·	-3%
Cc1ccc(CNC(=O)C(=O)c2c[nH]c3ccccc23)cc1	·	·	·	·	·	-5%
CCC(c1nnnn1Cc1ccco1)N(Cc1ccccc1OC)Cc1cc2cc(C)ccc2[nH]c1=O (stereo not drawn)	-2%	?	-24%	-6%[59 µM]	3%	?
Cn1cccc1/C=C1\CCc2ccccc2C1=O	?	45µM*	4%	?	40µM*	39%
CC(C)CCNC(=O)c1ccc2c(c1)NC(=O)C(CS(=O)(=O)Cc1cccc(Br)c1)N2 (stereo not drawn)	22%	?	·	13µM*	2%[57.1 µM]	-30%
O=c1oc2c(-c3ccc([N+](=O)[O-])cc3)cc(O)cc2s1	?	-32%	40µM*	56µM*	-26%	40µM*
Cc1cccc(OC(=O)c2ccccc2Cl)c1C	·	·	·	·	·	-5%
c1coc(CNc2ncnc3c2oc2ccccc23)c1	-10%	-20%	5%	56µM*	?	5%
COc1cc(OC)cc(-c2ncc3ccccn23)c1	?	2.8µM*	-11%	7.9µM*	32µM*	251%
O=C(Nc1ccc(CN2CCOCC2)cc1)c1ccc(Cl)cc1Cl	47%	-3%	19%	17%[59 µM]	3%	-1%
N#Cc1ccc(C(=O)NC2CCSc3c(F)cccc32)cc1 (stereo not drawn)	·	·	·	·	·	4%
